In the library only some 4.4% were active in any assay of this set; here they are far more common.
IL1B NFkB inh: blocks IL-1B driven NFkB nuclear translocation in HUVEC cells. HUVEC IL-1B NFkB p65 nuclear translocation imaging. inhibition, % at 2 µM. 94,000 tested, 0.43% active;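 active = inhibition above about 30% together with a positive call from visual inspection of the well image, limit read from the data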;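 also: nuclear over cytoplasmic p65 intensity ratio measured by imaging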
IL1B cytotox: HUVEC cytotoxicity counter-screen, IL-1B stimulated | HUVEC cell count loss, Hoechst imaging | cell count reduction, % at 2 µM | 94,000 tested, 0.41% active | AID 845;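 active = cell count reduction more than 3 SD above the screen-wide mean, cut at about 70% in these data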
NFkB transloc pot: enhances IL-1B driven NFkB nuclear translocation. HUVEC IL-1B NFkB p65 nuclear translocation imaging. activation, % at 2 µM. 94,000 tested, 0.3% active. AID 819;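 active = activation above 40%, about the mean plus 3 SD, also judged a hit on visual image review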;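 also: percent activation is computed from the nuclear over cytoplasmic p65 intensity ratio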
Cav3 T inh: inhibitors of human Cav3.2 T-type calcium channel | O95180 | Cav3.2-expressing cells, Fluo-4 calcium fluorescence FDSS; active compounds read low | B-score at 10 µM | 100,000 tested, 4% active | AID 449739;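 active = single-dose well whose peak fluorescence ratio is a statistical outlier from its plate by either plate-standardised score or position-corrected B-score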
Target sequence (O95180 whole entry, looked up): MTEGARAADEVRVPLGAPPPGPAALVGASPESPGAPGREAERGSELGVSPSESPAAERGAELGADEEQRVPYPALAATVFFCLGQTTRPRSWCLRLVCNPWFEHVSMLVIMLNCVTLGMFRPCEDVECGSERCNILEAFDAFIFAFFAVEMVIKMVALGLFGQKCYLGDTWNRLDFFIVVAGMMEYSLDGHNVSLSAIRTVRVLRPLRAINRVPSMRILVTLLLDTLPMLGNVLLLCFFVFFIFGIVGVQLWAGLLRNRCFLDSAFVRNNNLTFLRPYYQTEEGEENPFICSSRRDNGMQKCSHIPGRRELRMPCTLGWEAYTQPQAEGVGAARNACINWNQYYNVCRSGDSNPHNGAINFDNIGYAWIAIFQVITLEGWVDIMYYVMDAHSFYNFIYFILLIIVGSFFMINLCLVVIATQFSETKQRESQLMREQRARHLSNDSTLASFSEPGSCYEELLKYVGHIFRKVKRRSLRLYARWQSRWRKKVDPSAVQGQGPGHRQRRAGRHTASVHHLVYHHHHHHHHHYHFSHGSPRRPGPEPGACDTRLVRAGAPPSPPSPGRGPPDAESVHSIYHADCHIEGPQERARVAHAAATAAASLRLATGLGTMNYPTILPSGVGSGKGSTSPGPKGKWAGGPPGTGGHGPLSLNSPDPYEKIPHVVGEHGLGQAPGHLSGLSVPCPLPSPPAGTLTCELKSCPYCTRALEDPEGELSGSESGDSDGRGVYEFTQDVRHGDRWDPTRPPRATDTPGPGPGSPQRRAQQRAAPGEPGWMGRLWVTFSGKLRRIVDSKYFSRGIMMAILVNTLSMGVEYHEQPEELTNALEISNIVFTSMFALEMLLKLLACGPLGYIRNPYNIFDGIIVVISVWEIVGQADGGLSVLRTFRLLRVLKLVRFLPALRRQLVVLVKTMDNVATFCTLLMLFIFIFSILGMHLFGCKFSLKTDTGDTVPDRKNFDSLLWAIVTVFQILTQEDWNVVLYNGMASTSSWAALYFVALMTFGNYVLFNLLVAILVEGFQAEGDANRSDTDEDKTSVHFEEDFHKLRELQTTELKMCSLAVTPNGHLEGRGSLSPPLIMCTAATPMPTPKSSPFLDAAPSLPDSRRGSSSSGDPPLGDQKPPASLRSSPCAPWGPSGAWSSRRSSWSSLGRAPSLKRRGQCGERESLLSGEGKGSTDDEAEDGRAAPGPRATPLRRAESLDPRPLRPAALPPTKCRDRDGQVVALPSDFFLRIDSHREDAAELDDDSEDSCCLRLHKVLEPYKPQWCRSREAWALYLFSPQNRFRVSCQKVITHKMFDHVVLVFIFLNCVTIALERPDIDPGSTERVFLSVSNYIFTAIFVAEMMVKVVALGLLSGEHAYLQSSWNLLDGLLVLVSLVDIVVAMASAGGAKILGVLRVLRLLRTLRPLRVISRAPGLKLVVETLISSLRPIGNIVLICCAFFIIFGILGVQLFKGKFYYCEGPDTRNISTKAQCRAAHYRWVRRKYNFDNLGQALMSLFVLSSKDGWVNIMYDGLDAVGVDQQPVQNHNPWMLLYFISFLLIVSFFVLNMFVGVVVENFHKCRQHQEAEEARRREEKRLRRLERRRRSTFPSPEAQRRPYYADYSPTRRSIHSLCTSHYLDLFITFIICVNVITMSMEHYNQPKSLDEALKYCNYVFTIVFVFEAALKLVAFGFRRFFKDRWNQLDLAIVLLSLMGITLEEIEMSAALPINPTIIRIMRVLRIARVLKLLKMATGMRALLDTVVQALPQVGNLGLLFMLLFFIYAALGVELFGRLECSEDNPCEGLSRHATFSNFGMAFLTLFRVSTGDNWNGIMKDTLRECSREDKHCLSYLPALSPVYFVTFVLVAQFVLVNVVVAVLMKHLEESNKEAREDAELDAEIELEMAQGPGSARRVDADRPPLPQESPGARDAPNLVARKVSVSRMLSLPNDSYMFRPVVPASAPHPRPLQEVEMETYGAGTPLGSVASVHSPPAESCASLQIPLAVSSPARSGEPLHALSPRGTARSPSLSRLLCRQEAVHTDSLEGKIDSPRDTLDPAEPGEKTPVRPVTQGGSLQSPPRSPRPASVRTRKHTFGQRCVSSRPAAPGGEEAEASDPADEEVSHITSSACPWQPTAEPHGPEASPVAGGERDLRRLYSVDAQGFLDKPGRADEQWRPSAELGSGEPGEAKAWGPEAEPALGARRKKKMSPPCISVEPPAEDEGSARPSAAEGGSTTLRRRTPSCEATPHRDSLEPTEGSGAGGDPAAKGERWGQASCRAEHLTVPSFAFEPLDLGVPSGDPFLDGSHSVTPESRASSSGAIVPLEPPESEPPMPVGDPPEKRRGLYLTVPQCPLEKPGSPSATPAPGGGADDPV
Of the large screens only hits and unclear results are named; the others gave an inactive call.

CCOC(=O)c1sc(C)c2c1NC(c1ccc(Cl)cc1)NC2=O (stereo not drawn)	none
COc1cccc(CNC(=O)C2CCCN(S(=O)(=O)c3c(C)[nH]c(=O)[nH]c3=O)C2)c1 (stereo not drawn)	none
CC(C)C(NC(=O)OCc1ccccc1)C(=O)NCC(=O)OC(C)(C)C (stereo not drawn)	none
O=C(CSc1ncn(-c2ccccc2)n1)Nc1nc2c(s1)CCCC2	Cav3 T inh -4.24
CCOC(=O)Cn1c(S(=O)(=O)Cc2ccc(F)cc2)nc(-c2ccccc2)c1-c1ccccc1	none
COc1c(N2CCN(C(=S)NCc3ccccc3)C(C)C2)c(F)cc2c(=O)c(C(=O)O)cn(C3CC3)c12 (stereo not drawn)	Cav3 T inh 2.8
COC(C/C=C/[C@@H](O)COCc1ccccc1)OC	none (no result: IL1B NFkB inh, IL1B cytotox, NFkB transloc pot)
CCC(=O)OCc1c(C(F)(F)F)nn(C)c1Sc1ccc(Cl)cc1	none
COc1cccc(-c2nc(CS(=O)CC(=O)NCCCOC(C)C)c(C)o2)c1 (stereo not drawn)	none
CCOC(=O)CSc1nnc(Cc2ccccc2)n1-c1cccc(Cl)c1	none
O=C(CCSc1nc(-c2ccco2)cc(C(F)(F)F)n1)N1CCN(c2ccccn2)CC1	Cav3 T inh -5.5
CCC1CCCCN1S(=O)(=O)c1ccc(C(=O)Nc2nnc(-c3ccccc3Cl)o2)cc1 (stereo not drawn)	Cav3 T inh -7.9
O=C(CN1CCN(S(=O)(=O)c2ccccc2)CC1)Nc1ccc(Cl)c(Cl)c1	Cav3 T inh -3.69
O=C(CN1CCN(S(=O)(=O)c2ccccc2)CC1)Nc1ccc2c(c1)OCO2	none
Cn1c(/C=N/n2cnnc2)nc2ccccc21	IL1B NFkB inh 99, IL1B cytotox 85
O=C(CCSc1nc(-c2ccco2)cc(C(F)(F)F)n1)N1CCCc2ccccc21	Cav3 T inh -3.6
O=C(NNC1=C(C(=O)C(F)(F)F)CCC1)c1ccc(Br)cc1	Cav3 T inh -5.1
O=C(O)c1ccccc1-c1nc2ccccc2c(=O)[nH]1	none (no result: IL1B NFkB inh, IL1B cytotox, NFkB transloc pot)
Cc1ccc(C(=O)NCc2nnc(SCC(=O)Nc3sc4c(c3C#N)CCCC4)n2C)cc1	IL1B cytotox 82
O=C(CN1C(=O)C2CC=CCC2C1=O)Nc1ccc(S(=O)(=O)NC2=NCCCCC2)cc1 (stereo not drawn)	none
COc1ccc(NC(=O)C2CC(=O)OC23CCOC(C)(C)C3)cc1 (stereo not drawn)	none
CC(=O)N(Cc1ccc(F)cc1)C1=C(NCc2ccccc2)C(=O)c2ccccc2C1=O	Cav3 T inh -5.1
COc1ccc(S(=O)(=O)NCCSc2ccccc2)cc1OC	none
CCOC(=O)N1CCN(C(=O)/C(=C/c2cccc3ccccc23)NC(=O)c2ccc(OC)cc2)CC1	none
CC1CCN(C(=O)Cn2cc3c(n2)CCCC3)CC1	none
Cn1c(CNC(=O)c2ccc(Cl)cc2)nnc1SCC(=O)Nc1sc2c(c1C#N)CCCC2	none
CCCCOC(=O)Cn1c(=N)n(CCN2CCOCC2)c2ccccc21	none
COc1ccc(S(=O)(=O)N2CCC(n3cnc4cc(C(F)(F)F)ccc43)CC2)cc1	Cav3 T inh -6.2 (no result: IL1B NFkB inh, IL1B cytotox, NFkB transloc pot)
CC(C)(C)c1ccc(S(=O)(=O)NCCc2ccncc2)cc1	none
Cc1ccc(NC(=O)/C=C/c2cccs2)c([N+](=O)[O-])c1	none
O=C(NCc1ccco1)C(=O)NCC1OCCN1S(=O)(=O)c1ccc(Cl)cc1 (stereo not drawn)	none (no result: IL1B NFkB inh, IL1B cytotox, NFkB transloc pot)
CS(=O)(=O)N(CC(=O)NC1CCCC1)Cc1ccc(Cl)cc1	none
CC1=C(C(=O)OCc2ccccc2)C(c2ccc(C)o2)C2=C(CCCC2=O)N1 (stereo not drawn)	none (no result: IL1B NFkB inh, IL1B cytotox, NFkB transloc pot)
O=C(NNC1=C(C(=O)C(F)(F)F)CCC1)c1ccccc1O	Cav3 T inh -6.3
O=C(CCC(=O)N(CC(=O)NC1CCCCC1)c1ccc2c(c1)OCO2)Nc1ccccn1	Cav3 T inh -5.7 (no result: IL1B NFkB inh, IL1B cytotox, NFkB transloc pot)
Cc1ccc(/C=N\Nc2cn[nH]c(=O)c2Cl)cc1	Cav3 T inh -5.3
Cc1ccccc1S(=O)(=O)Cc1ccc(C(=O)NCCCOC(C)C)o1	none
CCOC(=O)CSc1cc(CS(=O)(=O)c2ccccc2)nc(-c2ccccc2)n1	IL1B cytotox 83
CCCn1c(NCc2cc(C)ccc2O)nc2ccccc21	Cav3 T inh -7.01
Clc1ccc(Oc2nnnn2-c2ccccc2)cc1	none
Cc1ccc(CNC(=O)C(=O)NCC2OCCN2C(=O)c2ccc(Cl)cc2)cc1 (stereo not drawn)	Cav3 T inh -4.4 (no result: IL1B NFkB inh, IL1B cytotox, NFkB transloc pot)
CCCCCn1c(C(C)NC(=O)CCC)nc2ccccc21 (stereo not drawn)	none
CO/N=C/c1ccc(Oc2ccc(C)cc2)nc1	none
CC1=C(C)C(=O)C(CCCCC#CCCCC#CCO)=C(C)C1=O	Cav3 T inh -4.1 (no result: IL1B NFkB inh, IL1B cytotox, NFkB transloc pot)
Cc1c(C(=O)NCCC2=CCCCC2)oc2ccc(S(=O)(=O)N3CCOCC3)cc12	Cav3 T inh -4.1
O=C(O)c1ccc(CSc2nnc(COc3ccc(Cl)cc3Cl)o2)cc1	Cav3 T inh -9.2
CCc1ccc(-c2cc(C(=O)Nc3c(C)n(C)n(-c4ccccc4)c3=O)c3ccccc3n2)s1	Cav3 T inh -4.28
Cn1ccc2cc(NC(=O)Nc3cccnc3)ccc21	none (no result: IL1B NFkB inh, IL1B cytotox, NFkB transloc pot)
Cc1cc(/C=C(\C#N)C(=O)NCC2CCCO2)c(C)n1-c1ccc(Cl)cc1 (stereo not drawn)	none
C#CCn1c(S(=O)(=O)Cc2ccc(F)cc2)nc(-c2ccccc2)c1-c1ccccc1	Cav3 T inh -3.8
COc1cc2c3nnc(-c4ccc(F)cc4)c-3cn(Cc3ccc(C)cc3)c2cc1OC	Cav3 T inh -5.8
Cc1cc2ncn(C(=O)N3CCC(C)CC3)c2cc1C	Cav3 T inh -6.5
CCOC(=O)CSc1nc2ccccc2c(=O)n1CC1CCCC1	Cav3 T inh -3.5
Cc1cccc(-c2nsc(SCC(=O)NCc3ccco3)n2)c1	Cav3 T inh -3.9
CC(C)(C)c1ccc(COC(=O)CNC(=O)CNC(=O)Cc2ccccc2)cc1	none
COC(=O)c1ccc(S(=O)(=O)N2C3CCC2CC(NC(=O)C2CC2)C3)cc1 (stereo not drawn)	IL1B cytotox 84.5
Cc1ccccc1-c1nc(CS(=O)(=O)CC(=O)NCc2ccccc2)c(C)o1	Cav3 T inh -4.2
CCOC(=O)/C=C1\SCC(=O)N1CCOc1cccc(Br)c1	Cav3 T inh -4.3 (no result: IL1B NFkB inh, IL1B cytotox, NFkB transloc pot)
O=C1CCCCN1CCc1c[nH]c2ccccc12	IL1B cytotox 86
COc1ccccc1NC(=O)c1ccc(N)cc1	Cav3 T inh -4.24
CN1CCC(=O)N(CCSc2ccc(Br)cc2)CC1	none (no result: IL1B NFkB inh, IL1B cytotox, NFkB transloc pot)
O=C(N/C(=C\c1ccc(Br)cc1)c1nc2ccccc2[nH]1)c1ccco1	none
O=C(CCc1ccccc1O)N/N=C/c1ccc(Sc2cccc3cccnc23)o1	none
Cc1cccc(S(=O)(=O)NCCC(=O)OC(C)C(=O)NC(=O)NC2CCCCC2)c1 (stereo not drawn)	Cav3 T inh -7.8
CCOC(=O)CN(C(=O)Cn1nnc(-c2ccc(C)cc2)n1)C(CC)C(=O)NC1CCCC1 (stereo not drawn)	none
O=C(Nc1ccccc1)c1ccc(-c2ccc(Br)cc2)o1	Cav3 T inh -5.3
C/C=C(/C)C(=O)Nc1cccc(C2=NOC3(C2)C[C@@H](C(N)=O)N(C(=O)CCCCC)C3)c1 (stereo partly drawn)	none (no result: IL1B NFkB inh, IL1B cytotox, NFkB transloc pot)
c1ccc(-c2ccccc2-n2cnnn2)cc1	none (no result: IL1B NFkB inh, IL1B cytotox, NFkB transloc pot)
CCOc1ccc(NCc2nnc(SCc3ccccc3Cl)n2-c2ccccc2)cc1	Cav3 T inh -4.2
Cc1nnc(C)n1/N=C/c1cc(Br)cc(Br)c1O	Cav3 T inh -9.6 (no result: IL1B NFkB inh, IL1B cytotox, NFkB transloc pot)
Cc1cccc(S(=O)(=O)C(C#N)c2nc3ccccc3nc2N2CC(C)OC(C)C2)c1 (stereo not drawn)	none

High-throughput results deposited in PubChem BioAssay by several laboratories.
